Screening data from PubChem BioAssay.
HEK293 tox: kills HEK 293 cells. HEK 293 viability, ATP luminescence (CellTiter-Glo), 48-72 h. Potency, µM (highest dose often 115 µM), without a hit: top-dose activity change, negative = cytotoxicity, usual class: inhibitors. actives 6.6% (n = 94,000). AID 1345083; further: nearly all actives have a fitted effect of over 60% in size
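Cells seeded first (HEK 293, 250 cells/well), then compound added by pintool. Incubation ran 48 or 72 hr at 37 degree Celsius. CellTiter-Glo was added and luminescence imaged after 10 min at room temperature.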
3T3 cytotox: kills NIH 3T3 cells | NIH 3T3 viability, CellTiter-Glo ATP luminescence, 48-72 h | Potency, µM (doses to about 96.7 µM), inactives show at the top dose activity change, negative = cytotoxicity, actives largely listed as inhibitors | actives 4.3% (n = 94,000); further: nearly all actives have a fitted effect of over 55% in size
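NIH 3T3 cells at 400 cells/well received 23 nL of compound by pintool and were incubated 48 or 72 h at 37 °C. Viability was read as ATP-coupled CellTiter-Glo luminescence.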
HEK293 viab: counter-screen for SNCA expression inhibitors: cell viability; actives 0.12% (n = 150,000); Potency, µM (series often up to 57.1 µM), inactives show at the top dose activity change, negative = cytotoxicity, usual class: cytotoxic; AID 1671193; HEK-293-SNCA-luc viability, GF-AFC fluorescence, 24 h;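 further: 0% = DMSO-treated cells and -100% = medium-only wells without cells; nearly all actives have a fitted effect of over 30% in size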
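Cytotoxicity counterscreen: after 24 h compound treatment of genome-edited SNCA-luciferase HEK-293 cells, live-cell protease substrate GF-AFC read by fluorescence after 30 min; activity scaled between DMSO (0%) and medium-only (-100%), curves Hill-fitted.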
SNCA expr inhib: inhibitors of alpha-synuclein (SNCA) gene expression | actives 0.17% (n = 140,000) | HEK-293 SNCA-luciferase knock-in, luminescence, 24 h | AID 1671194 | Potency, µM (series often up to 57.2 µM), for inactives: top-dose activity change, negative = inhibition, hits mostly inhibitors;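 further: plate controls were DMSO cells for no effect and cell-free wells for full effect; nearly all actives have a fitted effect of over 45% in size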
Luciferase inh: inhibitors of firefly (Photinus pyralis) luciferase; P08659; purified P. pyralis luciferase, luminescence, biochemical; Potency, µM (series often up to 115 µM), usual class: inhibitors; actives 2.5% (n = 76,000); AID 1347043; further: nearly all actives have a fitted effect of over 65% in size
Target sequence (P08659 whole entry, looked up): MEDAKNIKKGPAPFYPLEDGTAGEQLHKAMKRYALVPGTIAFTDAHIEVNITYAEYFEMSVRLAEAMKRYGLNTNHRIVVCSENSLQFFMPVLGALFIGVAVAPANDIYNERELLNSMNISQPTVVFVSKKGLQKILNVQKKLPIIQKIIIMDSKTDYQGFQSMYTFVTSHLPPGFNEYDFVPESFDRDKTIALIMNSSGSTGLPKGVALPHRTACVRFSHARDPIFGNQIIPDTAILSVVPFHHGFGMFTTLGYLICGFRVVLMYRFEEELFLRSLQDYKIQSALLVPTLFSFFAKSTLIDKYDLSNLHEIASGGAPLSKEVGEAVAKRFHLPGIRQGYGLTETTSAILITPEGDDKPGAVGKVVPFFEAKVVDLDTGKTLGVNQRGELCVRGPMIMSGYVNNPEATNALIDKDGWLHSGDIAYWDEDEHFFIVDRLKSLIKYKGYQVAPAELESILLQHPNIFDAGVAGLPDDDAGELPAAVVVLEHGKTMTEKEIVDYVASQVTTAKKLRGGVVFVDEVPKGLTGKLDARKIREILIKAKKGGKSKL
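Cell-free enzyme assay, 10nM P. pyralis luciferase, luciferin and ATP each at 10uM. Inhibition profiled over a 6-point titration, read as luminescence.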
hNpr1 antagonist: antagonists of human natriuretic peptide receptor Npr1 | P16066 | HEK293 hNpr1 GloSensor cGMP, ANP-stimulated luminescence | Potency, µM (top dose mostly 46.3 µM), inactives show top-dose activity change, negative = inhibition, actives largely listed as inhibitors | actives 1.6% (n = 76,000) | AID 1347048; calls by dose curve; further: nearly all actives have a fitted effect of over 60% in size
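Compound pre-incubated 30 min at room temperature on GloSensor-loaded HEK293 cells stably carrying hNpr1 and the pGS-40F cGMP biosensor. Stimulation uses hNppA at 0.1 nM final; luminescence is taken at baseline and 20 min post-agonist.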
Numbers without * were called inactive; i = inactive; ? = inconclusive; nt = not tested or not shown; ! = not active in a repeat; [ ] = remark or other dose. Most compounds without a hit are left out; they make up all but 7.4% or so of the library. Unless noted, the call rests on the fitted dose curve; in most records, active means well fitted curve in the direction sought with a large enough effect; inconclusive means small, poorly fitted or top-dose-only effect, or another doubt; inactive means no such curve, though single readings can be large; an effect the other way counts as inactive or inconclusive. Unless noted, on the % scale 0 is the no-effect control and ±100 the full control effect; potency means the concentration at half of the fitted maximal effect.

SMILES	HEK293 tox	3T3 cytotox	HEK293 viab	SNCA expr inhib	Luciferase inh	hNpr1 antagonist
COc1ccc(-c2noc(-c3nc(C)no3)n2)cc1F	-10%	-14%	-4%	154%	i	-1%
CC(=O)N1CCC(N2CC[C@H](c3nc4ccc(F)cc4[nH]3)C2)CC1	-34%[172 µM]	-6%[174 µM]	0%[87.6 µM]	57%[87.6 µM]	i	-3%[70.6 µM]
CC(C)NC(=O)c1ccc2oc(-c3ccccn3)nc2c1	?	-29%	5%	-3%	nt	nt
Cc1cccc(-c2noc([C@@H]3C[C@@H](O)CN3Cc3ccc(Cl)cc3)n2)c1	100µM*	?	-9%[87.6 µM]	176%[87.6 µM]	63µM*	-16%[70.6 µM]
COc1ccc(F)cc1-c1ccc(CN2CCCCC2C(=O)NCCc2ccc(Cl)cc2)cc1 (stereo not given)	32µM*	?	nt	nt	nt	nt
CC(C)NC(=O)c1ccc2c(c1)C1(CCN(CC3CC3)C1)CN2Cc1ccccc1 (stereo not given)	?	89µM*	6%[87.6 µM]	-22%[87.6 µM]	i	1%[70.6 µM]
O=C(NCCn1ccn2nc(-c3ccc(F)cc3)cc2c1=O)c1n[nH]c2c1CCCC2	?	?	-5%	54%	0.4µM*	?
Cc1ccc(-n2nc(C)c([C@H]3C=C[C@@H](OC(=O)N[C@H](C)c4ccccc4)C3)c2C)cc1Cl	?	?	-7%	49%	i	-19%
Cc1ccc(CN2CCC3(CC2)COc2ccccc2C(=O)N3)cc1	28µM*	?	-5%	-21%	i	-4%
CC#CCn1cc2c3c(cccc31)[C@H](CC(C)C)N[C@H](C(=O)NCc1ccc(OC)cc1)C2	?	?	?	5%	i	0%
CCN1CC[C@H]2COC(=O)N2c2ccc(OC)cc2C1	-7%[230 µM]	4%[230 µM]	-2%[87.6 µM]	4%[87.6 µM]	i	-1%[70.6 µM]
O=C(NC1CCCCC1)N1Cc2[nH]cnc2C[C@H]1c1nc(-c2ccc3ccccc3c2)no1	-5%	1%	1%	109%	25µM*	0%
COCC(=O)NC[C@@H]1C=C(C)[C@H](Cc2nc3ccc(F)cc3[nH]2)C[C@H]1C(C)C	?	50µM*	?	-26%[87.6 µM]	i	-15%[70.6 µM]
CCc1nc(NCc2cn[nH]c2-c2ccc(Cl)cc2)c2cnn(C)c2n1	?	45µM*	1%	?	i	-1%
COc1ccccc1-c1nc2cnccn2c1NCCC(=O)N1CCc2ccccc21	20µM*	?	19%	20%	i	-8%
Clc1ccc(CNC[C@H]2Cn3c(-c4cccc(Cl)c4)cnc3CO2)cc1	63µM*	45µM*	?	?	i	?
Cc1ccccc1N1CCN(C(=O)c2ccc3c(c2)N(C)C2CCCCCN2C3=O)CC1 (stereo not given)	45µM*	?	-9%[12.5 µM]	?	i	0%
CCOC(=O)C1CCN(C(=O)C2COC3(CCC(C)CC3)N2C(=O)c2ccccc2F)CC1 (stereo not given)	?	-12%	5%	11%	i	3%
Cc1ncc2n1C(=O)N(C1CCN(Cc3ccc(C(F)(F)F)cc3)CC1)C2	35µM*!	?	-6%	-13%	i	?
Cc1cc(C)cc(-c2ccc(CN3CCCC(NC(=O)C4CC4)C3)cc2)c1 (stereo not given)	-18%	-15%	-4%[12.5 µM]	2%	nt	nt
COc1ccccc1-c1ccc(CN2CCC(NC(=O)c3ccc(C(F)(F)F)cc3)C2)cc1 (stereo not given)	25µM*	?	nt	nt	nt	nt
O=C(N[C@H]1CCN2C(=O)c3cc(-c4ccc(F)cc4F)ccc3NC(=O)[C@@H]2C1)c1cccs1	?	?	-3%	11%	i	2%
CC(=O)Nc1cccc(-c2cc3c(ccn3Cc3ccncc3)c(N3CCOCC3)n2)c1	-18%[172 µM]	?	9%[87.6 µM]	6%[87.6 µM]	i	2%[70.6 µM]
Cc1ccccc1-c1nccn2c(C3CN(Cc4ccccc4O)C3)ncc12	89µM*	100µM*	-8%[87.6 µM]	2%[87.6 µM]	i	2%[70.6 µM]
O=C(NCc1ccccc1F)C1CCN(C(=O)c2ncn3c2COC(c2ccc(F)cc2)C3)CC1 (stereo not given)	4%	4%	2%	4%	?	0%
SMILES	HEK293 tox	3T3 cytotox	HEK293 viab	SNCA expr inhib	Luciferase inh	hNpr1 antagonist
C=CCNC(=O)c1coc(COc2ccc3c(c2)C(c2ccc(C)cc2)N(C(=O)C2CC2)CC3)n1 (stereo not given)	?	?	-4%	-12%	i	-20%
CCOc1ccc(CC(=O)N2CC(CO)C3(CCNCC3)C2)cc1OCC (stereo not given)	-1%	-15%	2%[12.5 µM]	2%	i	8%
Cc1cc(-c2cc3c(nc2-c2ccccc2)nc(C(=O)NC2CCN(C)CC2)n3C)ccn1	?	25µM*	-27%[87.6 µM]	11%[87.6 µM]	i	6%[70.6 µM]
CCOc1ccc(CC(=O)N2CCN(c3cc(-c4cccs4)[nH]n3)CC2)cc1OCC	45µM*	28µM*	4%	-27%	i	-1%
CC(C)(Oc1nn(Cc2cccc(Cl)c2)c2ccccc12)C(=O)NC1CCC(O)CC1 (stereo not given)	?	?	1%	?	i	-26%
O=C(C[C@@H]1CCNC[C@@H]1Cc1cc(-c2ccccc2)on1)NCc1ccc(F)cc1	40µM*	40µM*	1%[87.6 µM]	?	i	-10%[70.6 µM]
COc1ccc(-c2nnc(C[C@@H]3C[C@@H](C(C)C)[C@H](CNCc4ccncc4)C=C3C)o2)cc1	25µM*	?	?	-14%	i	?
COc1cccc(-c2cc(C3CCN(S(=O)(=O)c4ccc(C#N)cc4)CC3)[nH]n2)c1	28µM*	28µM*	3%	5%	i	?
CN1C(=O)CO[C@H](c2ccc(NC(=O)C(C)(C)C)cc2)[C@H]1CO	-8%[172 µM]	-13%[138 µM]	6%[87.6 µM]	-5%[87.6 µM]	i	0%[70.6 µM]
CC1=C[C@@H](CNC(=O)CCC(=O)O)[C@H](C(C)C)C[C@H]1Cc1nc2ccccc2[nH]1	-15%[172 µM]	?	-22%[87.6 µM]	-15%[87.6 µM]	i	-6%[70.6 µM]
Cc1noc(C)c1-c1cc(-c2ccc(CO)cc2)cn2cncc12	?	?	-6%[87.6 µM]	7%[87.6 µM]	i	-2%[70.6 µM]
Cc1ccc(C(=O)NCCn2cccc2-c2nc(-c3ccc4c(c3)OCO4)no2)cc1C	?	?	-22%	67%	11µM*	-23%
O=C(Nc1ccc(OC(F)(F)F)cc1)N1CC[C@H]2COC(=O)N2c2cc(F)ccc2C1	-26%	-22%	11%	0%	i	-1%
CC(C)NS(=O)(=O)c1cc(C(=O)O)cc(-c2ccc(C(=O)N(C)C)cc2)c1	-23%	-2%	-5%	22%	i	0%
CCOc1ccccc1NC(=O)N1CCC(Cc2nncn2Cc2ccccc2)C1 (stereo not given)	3%	-20%	9%	-7%	nt	nt
O=C(CCNC(=O)c1cnccn1)NC1CCCc2c1[nH]c1ccccc21 (stereo not given)	-8%	-1%	10%	-13%	i	3%
O=C(Nc1cccc(Br)c1)N1CCC2(CC1)SCC(=O)N2Cc1ccccc1	50µM*	16µM*	?	-2%	i	-9%
COc1ccccc1Nc1ccnc(N2CCC(C(=O)NCc3cccc(F)c3)CC2)n1	?	?	-22%	-28%	nt	nt
